Experimental findings from ChEMBL document CHEMBL4513152, “CO-ADD screening of Yantai University (China) compounds” are described below.

One experiment has as its system Staphylococcus aureus. As to conditions: Concentration 32 ug.mL-1; ASSAY_TEST Inhibition of Bacterial Growth; detection method Absorption (OD600); MEDIA CAMHB; plate type 384well; NBS; CORNING #3640; time 18 hr.
A further experiment concerns Escherichia coli. Particulars: Concentration 32 ug.mL-1; ASSAY_TEST Inhibition of Bacterial Growth; detection method Absorption (OD600); MEDIA CAMHB; plate type 384well; NBS; CORNING #3640; time 18 hr.

Molecules are shown by their SMILES. Entries with a potency or affinity are not part of this list.

By Inhibition is commonly meant the drop in the measured response relative to a control, in per cent.

Take `CC(=O)O[C@H]1C[C@@]2(C)C(C[C@@H](O)C3[C@@]4(C)CC[C@@H](OC(=O)c5ccccc5C(=O)OCCc5ccc(OCCO[N+](=O)[O-])cc5)[C@@H](C)C4CC[C@@]32C)/C1=C(\CCC=C(C)C)C(=O)OCc1ccccc1` (stereo partly specified): the results for the Inhibition with Staphylococcus aureus and in the experiment on Escherichia coli were 8.23% and 0.28%, respectively.

Take `CC(=O)O[C@H]1C[C@@]2(C)C(C[C@@H](O)C3[C@@]4(C)CC[C@@H](OC(=O)CCCCCO[N+](=O)[O-])[C@@H](C)C4CC[C@@]32C)/C1=C(\CCC=C(C)C)C(=O)OCc1ccccc1` (stereo partly specified): the Inhibition in the experiment on Staphylococcus aureus is 6.22%; in the experiment on Escherichia coli, -6.82%.

With `CC(=O)O[C@H]1C[C@@]2(C)C(CC(=O)C3[C@@]4(C)CC[C@@H](OC(=O)CCCCO[N+](=O)[O-])[C@@H](C)C4CC[C@@]32C)/C1=C(\CCC=C(C)C)C(=O)OCc1ccccc1` (stereo partly specified), the Inhibition in the experiment on Staphylococcus aureus was 9.81%; in the experiment on Escherichia coli, -0.69%.
